Tests used:
Assay in all cases: log2 ratio of Biotin-Ahx-Ub-VS probe labelling (fragment/DMSO); higher = less target engagement (more negative = stronger competition), active = hit call of the paper (q ≤ 0.05, log2 ratio ≤ -1)
Settings in all cases: compound concentration: 200 uM; treatment time: 3 h
[1] = target: USP34 (UniProt Q70CQ2)
In short: (§1)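 Fragment (200 µM) or vehicle was incubated for 3 h with triplicate HEK293T lysate samples of 495 µg, which were then treated with Biotin-Ahx-Ub-VS at 0.5 µM final for 1 h. Labelled DUBs were enriched on NeutrAvidin, digested with LysC and trypsin, and analysed by diaPASEF LC-MS/MS. Values are average log2 fragment/vehicle ratios from an unpaired t-test on global-median-normalised Spectronaut label-free quantities, using proteins with ≥2 unique peptides.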

[2] = target: T1, USP36 (UniProt Q9P275)
T1 sequence (whole entry): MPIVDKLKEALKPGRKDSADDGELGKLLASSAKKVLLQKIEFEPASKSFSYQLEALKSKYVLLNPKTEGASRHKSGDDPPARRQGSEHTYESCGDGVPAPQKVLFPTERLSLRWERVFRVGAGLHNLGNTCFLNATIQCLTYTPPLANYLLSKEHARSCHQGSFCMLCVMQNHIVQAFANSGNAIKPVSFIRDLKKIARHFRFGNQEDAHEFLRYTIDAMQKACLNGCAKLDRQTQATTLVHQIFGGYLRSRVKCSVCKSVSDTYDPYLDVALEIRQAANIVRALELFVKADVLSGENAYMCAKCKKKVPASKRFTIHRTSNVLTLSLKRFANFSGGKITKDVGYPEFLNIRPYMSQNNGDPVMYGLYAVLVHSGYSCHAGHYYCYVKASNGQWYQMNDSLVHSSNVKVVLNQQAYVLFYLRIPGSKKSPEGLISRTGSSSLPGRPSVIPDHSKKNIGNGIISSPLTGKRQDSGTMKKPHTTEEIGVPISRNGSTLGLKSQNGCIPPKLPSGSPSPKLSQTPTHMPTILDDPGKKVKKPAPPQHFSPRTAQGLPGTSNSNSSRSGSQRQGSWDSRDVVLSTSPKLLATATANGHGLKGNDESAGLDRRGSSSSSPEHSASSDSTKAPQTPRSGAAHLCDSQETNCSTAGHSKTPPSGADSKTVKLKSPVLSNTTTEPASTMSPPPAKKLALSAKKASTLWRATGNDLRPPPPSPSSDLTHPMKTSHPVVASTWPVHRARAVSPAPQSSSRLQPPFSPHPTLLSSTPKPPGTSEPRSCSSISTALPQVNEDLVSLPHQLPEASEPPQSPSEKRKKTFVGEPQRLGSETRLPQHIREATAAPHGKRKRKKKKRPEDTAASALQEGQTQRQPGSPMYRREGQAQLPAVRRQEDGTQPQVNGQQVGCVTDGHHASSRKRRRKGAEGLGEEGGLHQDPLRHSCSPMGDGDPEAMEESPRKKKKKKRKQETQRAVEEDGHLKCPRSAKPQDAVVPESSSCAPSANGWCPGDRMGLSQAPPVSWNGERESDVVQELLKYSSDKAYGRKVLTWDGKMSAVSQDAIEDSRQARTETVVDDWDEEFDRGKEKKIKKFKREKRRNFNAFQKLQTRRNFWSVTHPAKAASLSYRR
In short: as §1

[3] = target: T2, USP38 (UniProt Q8NB14)
T2 sequence (whole entry): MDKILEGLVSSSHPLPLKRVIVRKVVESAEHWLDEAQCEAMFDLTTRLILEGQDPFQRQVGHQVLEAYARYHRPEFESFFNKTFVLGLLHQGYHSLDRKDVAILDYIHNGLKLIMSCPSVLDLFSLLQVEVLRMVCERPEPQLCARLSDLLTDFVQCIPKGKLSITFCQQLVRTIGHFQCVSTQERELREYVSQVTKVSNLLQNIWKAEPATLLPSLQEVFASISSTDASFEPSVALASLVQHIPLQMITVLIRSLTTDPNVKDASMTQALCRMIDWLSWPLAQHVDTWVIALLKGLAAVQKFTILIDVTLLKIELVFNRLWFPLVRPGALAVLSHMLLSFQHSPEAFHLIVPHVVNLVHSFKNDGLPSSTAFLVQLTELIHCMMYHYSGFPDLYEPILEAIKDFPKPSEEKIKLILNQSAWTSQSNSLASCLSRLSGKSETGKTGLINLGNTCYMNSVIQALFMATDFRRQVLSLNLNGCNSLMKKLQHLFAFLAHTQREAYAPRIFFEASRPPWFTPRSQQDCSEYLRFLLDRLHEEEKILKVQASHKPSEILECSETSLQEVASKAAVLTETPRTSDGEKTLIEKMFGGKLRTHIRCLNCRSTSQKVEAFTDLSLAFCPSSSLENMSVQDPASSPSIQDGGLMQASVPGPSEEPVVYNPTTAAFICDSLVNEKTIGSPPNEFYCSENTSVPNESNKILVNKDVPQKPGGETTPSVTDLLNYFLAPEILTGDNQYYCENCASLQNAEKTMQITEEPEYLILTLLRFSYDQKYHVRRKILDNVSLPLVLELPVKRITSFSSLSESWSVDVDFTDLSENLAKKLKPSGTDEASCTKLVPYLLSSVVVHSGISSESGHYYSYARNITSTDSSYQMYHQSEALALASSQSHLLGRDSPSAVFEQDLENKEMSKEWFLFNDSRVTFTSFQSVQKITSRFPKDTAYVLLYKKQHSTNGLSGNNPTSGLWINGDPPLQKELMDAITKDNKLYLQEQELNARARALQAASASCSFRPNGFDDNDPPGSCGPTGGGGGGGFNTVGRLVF
In short: as §1

[4] = target: T3, USP39 (UniProt Q53GS9)
T3 sequence (whole entry): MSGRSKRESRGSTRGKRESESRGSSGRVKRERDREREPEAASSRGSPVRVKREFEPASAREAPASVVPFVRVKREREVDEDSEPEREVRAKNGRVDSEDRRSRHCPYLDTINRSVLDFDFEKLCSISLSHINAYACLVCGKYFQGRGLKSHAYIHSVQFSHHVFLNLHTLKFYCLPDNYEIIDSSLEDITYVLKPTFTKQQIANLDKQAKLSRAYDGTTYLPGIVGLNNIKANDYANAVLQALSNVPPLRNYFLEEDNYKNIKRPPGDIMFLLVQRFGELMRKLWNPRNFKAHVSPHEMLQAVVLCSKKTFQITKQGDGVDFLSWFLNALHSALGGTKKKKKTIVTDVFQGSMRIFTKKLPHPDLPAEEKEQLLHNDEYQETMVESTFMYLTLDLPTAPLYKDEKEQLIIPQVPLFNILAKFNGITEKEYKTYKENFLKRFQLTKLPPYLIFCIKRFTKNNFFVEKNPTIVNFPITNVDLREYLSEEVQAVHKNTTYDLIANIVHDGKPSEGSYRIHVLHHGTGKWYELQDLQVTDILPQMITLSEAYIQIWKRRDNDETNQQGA
In short: as §1

[5] = target: T4, USP4 (UniProt Q13107)
T4 sequence (whole entry): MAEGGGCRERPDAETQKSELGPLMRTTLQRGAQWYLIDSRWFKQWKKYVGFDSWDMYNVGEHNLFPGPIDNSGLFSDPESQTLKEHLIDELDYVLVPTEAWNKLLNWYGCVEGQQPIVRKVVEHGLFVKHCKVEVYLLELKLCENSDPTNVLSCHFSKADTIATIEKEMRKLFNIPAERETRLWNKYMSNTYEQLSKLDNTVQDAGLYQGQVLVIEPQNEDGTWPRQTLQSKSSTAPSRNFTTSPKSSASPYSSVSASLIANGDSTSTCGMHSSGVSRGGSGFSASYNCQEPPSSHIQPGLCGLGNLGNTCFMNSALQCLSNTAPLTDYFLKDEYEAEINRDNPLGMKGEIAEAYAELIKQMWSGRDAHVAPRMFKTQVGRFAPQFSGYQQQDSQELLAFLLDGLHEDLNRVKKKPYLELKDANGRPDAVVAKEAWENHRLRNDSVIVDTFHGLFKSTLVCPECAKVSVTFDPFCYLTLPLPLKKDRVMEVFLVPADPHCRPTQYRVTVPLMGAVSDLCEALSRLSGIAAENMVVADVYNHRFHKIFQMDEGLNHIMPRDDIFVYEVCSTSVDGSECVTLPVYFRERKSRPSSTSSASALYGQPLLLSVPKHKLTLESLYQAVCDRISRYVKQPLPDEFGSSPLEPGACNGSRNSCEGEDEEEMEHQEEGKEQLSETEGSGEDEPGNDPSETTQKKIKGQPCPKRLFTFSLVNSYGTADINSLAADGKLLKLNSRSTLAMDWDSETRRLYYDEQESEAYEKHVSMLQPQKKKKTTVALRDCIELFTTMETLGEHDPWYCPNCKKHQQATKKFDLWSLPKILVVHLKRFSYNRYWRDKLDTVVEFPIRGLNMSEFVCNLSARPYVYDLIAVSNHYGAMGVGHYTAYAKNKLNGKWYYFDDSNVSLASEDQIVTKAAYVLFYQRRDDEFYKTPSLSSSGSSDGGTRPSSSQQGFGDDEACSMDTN
In short: as §1

Measured: log2 ratio of Biotin-Ahx-Ub-VS probe labelling

Sequence of USP34 (Q70CQ2 whole entry, the tested form may be a part): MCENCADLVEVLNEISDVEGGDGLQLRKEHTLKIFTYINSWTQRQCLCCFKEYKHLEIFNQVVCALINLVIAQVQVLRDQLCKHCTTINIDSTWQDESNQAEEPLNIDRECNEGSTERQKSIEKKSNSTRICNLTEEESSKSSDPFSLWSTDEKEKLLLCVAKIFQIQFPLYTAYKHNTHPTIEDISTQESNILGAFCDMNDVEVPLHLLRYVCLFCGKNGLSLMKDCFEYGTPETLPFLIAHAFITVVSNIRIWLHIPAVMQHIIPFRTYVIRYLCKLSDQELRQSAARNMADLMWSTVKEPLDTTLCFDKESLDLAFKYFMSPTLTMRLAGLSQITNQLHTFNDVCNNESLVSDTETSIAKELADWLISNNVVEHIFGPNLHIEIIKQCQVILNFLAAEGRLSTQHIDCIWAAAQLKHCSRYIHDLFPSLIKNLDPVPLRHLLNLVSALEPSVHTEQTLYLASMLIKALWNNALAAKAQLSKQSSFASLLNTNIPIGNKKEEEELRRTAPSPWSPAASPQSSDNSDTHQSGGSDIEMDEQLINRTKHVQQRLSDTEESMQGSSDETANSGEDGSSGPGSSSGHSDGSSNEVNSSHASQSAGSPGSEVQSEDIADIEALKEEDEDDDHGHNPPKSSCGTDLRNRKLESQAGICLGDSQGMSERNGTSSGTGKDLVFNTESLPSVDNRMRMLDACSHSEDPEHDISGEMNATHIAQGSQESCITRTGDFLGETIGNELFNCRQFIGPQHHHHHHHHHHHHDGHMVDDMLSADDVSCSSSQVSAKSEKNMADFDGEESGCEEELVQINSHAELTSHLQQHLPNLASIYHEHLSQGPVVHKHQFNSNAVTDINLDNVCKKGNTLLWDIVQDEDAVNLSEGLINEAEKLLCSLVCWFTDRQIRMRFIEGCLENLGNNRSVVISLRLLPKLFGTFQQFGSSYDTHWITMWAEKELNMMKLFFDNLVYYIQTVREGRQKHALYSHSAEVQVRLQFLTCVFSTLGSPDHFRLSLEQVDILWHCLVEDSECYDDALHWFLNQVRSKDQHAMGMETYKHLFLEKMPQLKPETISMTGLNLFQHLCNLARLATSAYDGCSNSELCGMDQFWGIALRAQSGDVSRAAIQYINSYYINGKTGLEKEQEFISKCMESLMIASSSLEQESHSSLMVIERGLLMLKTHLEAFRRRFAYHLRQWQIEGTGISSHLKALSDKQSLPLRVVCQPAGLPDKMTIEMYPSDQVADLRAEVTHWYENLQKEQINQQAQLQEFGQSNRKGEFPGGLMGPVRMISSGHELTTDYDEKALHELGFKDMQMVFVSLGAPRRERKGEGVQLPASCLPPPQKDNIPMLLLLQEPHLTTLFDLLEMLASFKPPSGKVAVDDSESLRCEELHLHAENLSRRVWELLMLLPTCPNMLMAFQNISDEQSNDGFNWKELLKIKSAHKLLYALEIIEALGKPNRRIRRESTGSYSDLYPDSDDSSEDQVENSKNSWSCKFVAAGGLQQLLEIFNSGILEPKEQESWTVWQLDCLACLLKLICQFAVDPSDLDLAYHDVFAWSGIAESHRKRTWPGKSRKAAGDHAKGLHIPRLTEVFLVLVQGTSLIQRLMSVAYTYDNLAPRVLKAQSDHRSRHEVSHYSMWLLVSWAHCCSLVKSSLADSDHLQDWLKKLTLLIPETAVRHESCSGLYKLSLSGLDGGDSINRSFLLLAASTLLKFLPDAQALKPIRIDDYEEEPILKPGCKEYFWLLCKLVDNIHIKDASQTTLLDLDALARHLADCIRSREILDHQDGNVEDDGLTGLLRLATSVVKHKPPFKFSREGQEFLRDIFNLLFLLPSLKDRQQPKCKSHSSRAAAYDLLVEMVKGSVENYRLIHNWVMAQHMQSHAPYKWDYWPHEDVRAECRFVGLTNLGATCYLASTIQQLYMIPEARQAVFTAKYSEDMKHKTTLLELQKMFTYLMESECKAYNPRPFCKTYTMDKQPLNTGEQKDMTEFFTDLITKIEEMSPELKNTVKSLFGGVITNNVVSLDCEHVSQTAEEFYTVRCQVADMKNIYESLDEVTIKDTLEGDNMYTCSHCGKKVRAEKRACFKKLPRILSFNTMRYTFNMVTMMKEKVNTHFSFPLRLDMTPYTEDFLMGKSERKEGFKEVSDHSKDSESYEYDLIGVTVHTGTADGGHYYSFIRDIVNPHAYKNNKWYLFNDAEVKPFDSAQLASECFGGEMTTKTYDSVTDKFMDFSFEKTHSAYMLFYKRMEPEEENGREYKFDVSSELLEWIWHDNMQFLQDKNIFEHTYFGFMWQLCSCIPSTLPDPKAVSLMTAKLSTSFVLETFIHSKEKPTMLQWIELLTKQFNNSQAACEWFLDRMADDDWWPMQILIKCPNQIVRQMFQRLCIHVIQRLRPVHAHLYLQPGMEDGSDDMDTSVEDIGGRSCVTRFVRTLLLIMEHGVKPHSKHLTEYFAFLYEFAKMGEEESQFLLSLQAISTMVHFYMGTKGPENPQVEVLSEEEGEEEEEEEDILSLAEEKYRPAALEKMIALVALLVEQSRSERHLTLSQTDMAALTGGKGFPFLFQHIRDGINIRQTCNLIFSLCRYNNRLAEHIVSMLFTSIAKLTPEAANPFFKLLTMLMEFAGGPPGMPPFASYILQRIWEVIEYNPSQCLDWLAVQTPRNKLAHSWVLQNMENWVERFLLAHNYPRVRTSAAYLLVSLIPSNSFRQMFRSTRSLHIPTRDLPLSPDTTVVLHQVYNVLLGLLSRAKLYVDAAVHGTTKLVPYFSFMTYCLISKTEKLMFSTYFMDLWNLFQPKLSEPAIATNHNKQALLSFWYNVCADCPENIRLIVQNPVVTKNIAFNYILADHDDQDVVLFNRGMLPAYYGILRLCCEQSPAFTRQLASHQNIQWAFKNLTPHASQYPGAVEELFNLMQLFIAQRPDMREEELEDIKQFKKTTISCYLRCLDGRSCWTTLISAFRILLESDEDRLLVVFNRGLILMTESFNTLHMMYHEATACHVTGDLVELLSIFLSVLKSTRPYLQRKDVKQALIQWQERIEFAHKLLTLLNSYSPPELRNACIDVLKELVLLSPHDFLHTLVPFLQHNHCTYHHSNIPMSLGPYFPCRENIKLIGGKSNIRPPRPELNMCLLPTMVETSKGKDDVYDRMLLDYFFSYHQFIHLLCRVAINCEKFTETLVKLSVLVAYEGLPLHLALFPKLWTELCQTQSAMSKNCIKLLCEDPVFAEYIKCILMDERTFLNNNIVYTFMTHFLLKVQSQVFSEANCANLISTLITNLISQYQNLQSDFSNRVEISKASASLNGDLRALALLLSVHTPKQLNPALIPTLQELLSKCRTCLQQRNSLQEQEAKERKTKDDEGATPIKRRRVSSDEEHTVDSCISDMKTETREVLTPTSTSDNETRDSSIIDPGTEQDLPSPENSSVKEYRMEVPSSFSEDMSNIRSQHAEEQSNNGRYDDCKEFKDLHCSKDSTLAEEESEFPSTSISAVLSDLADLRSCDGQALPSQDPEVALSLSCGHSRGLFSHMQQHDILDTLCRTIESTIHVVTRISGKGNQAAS

CN(C)C(=O)c1ccc(CNC(=O)CCl)cc1
inactive: [1] 0.0263 | [2] 0.0235 | [3] 0.231 | [4] 0.0923 | [5] 0.059

— the supplement of paper PMC11732987, “Enantioselective OTUD7B fragment discovery through chemoproteomics screening and high-throughput optimisation” (Communications Chemistry, 2025)
